# Compound activity as filed in PubChem BioAssay.
# MITF inhib: MITF inhibition; TRPM1 promoter luciferase, luminescence, 24 h; inhibition, % (test concentration not listed); actives 0.28% (n = 37,000); in the data active means inhibition above about 85%;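 further: human melanocyte line stably carrying TRPM1 promoter luciferase reporter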
# Shh pathway inh: blocks Sonic Hedgehog signaling | Shh-LIGHT2 Gli-luciferase reporter, 30 h | inhibition, % (no concentration beside the values) | actives 2.1% (n = 22,000);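 active means mean inhibition across valid replicates above about 65%, limit read from the data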;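 further: pathway switched on by Shh-conditioned medium diluted 1 in 25 in low serum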
# NOMO-1 viab: STK33 inhibitor candidate reducing NOMO-1 cell viability. NOMO-1 AML viability, CellTiter-Glo luminescence, 72 h. inhibition, % (test concentration not listed). actives 7.5% (n = 37,000); in the data active means inhibition above about 80%
# An asterisk follows results filed as active; x = no result given. In the library only some 8.1% were active in any assay of this set; here they are far more common.
SMILES,MITF inhib,Shh pathway inh,NOMO-1 viab
C[C@@H]1CN([C@H](C)CO)C(=O)c2cccc(NC(=O)C3CC3)c2O[C@@H]1CN(C)Cc1ccc(Oc2ccccc2)cc1,6,17,2
CCOC(=O)c1cc(NC(=O)CSc2nc3ccccc3s2)ccc1Cl,18,x,-4
CC1CCC/C=C/C(=O)c2c(O)cc(O)cc2CC(=O)O1 (stereo not given),38,7,108*
COC(=O)CSc1nc(-c2cccc(C)c2)nc2c1CCCC2,6,x,2
Cc1cc(Cl)ccc1N(CC(=O)Nc1cc(Cl)cc(Cl)c1)S(C)(=O)=O,9,x,90*
c1ccc(-c2nsc(N3CCOCC3)n2)cc1,20,-186,-1
COc1ccc(-c2cc(=O)c3c(O)cc(O)cc3o2)cc1,-24,-11,-4
CCCCN1C(=O)[C@H]2Cc3c([nH]c4ccccc34)[C@H](c3ccc(OC)cc3)N2C1=O,-5,79*,52
Cc1ccnc(SCC(=O)c2ccc([N+](=O)[O-])cc2)n1,-3,x,28
CCCc1nc2c(o1)N(C(=O)OCC)C(N)=C(C#N)C21CCNCC1,7,-35,-16
C[C@@H]1CN([C@@H](C)CO)C(=O)c2cccc(NS(=O)(=O)c3ccccc3)c2O[C@@H]1CN(C)Cc1ccc(-c2ccccc2)cc1,1,16,98*
Nc1nc(COc2cccc3cccnc23)nc(Nc2ccccc2)n1,-66,x,91*
C[C@@H]1CN([C@@H](C)CO)C(=O)Cc2cc(NC(=O)Nc3cccc4ccccc34)ccc2O[C@@H]1CN(C)C(=O)Nc1ccc(C(F)(F)F)cc1,24,28,107*
Cc1cc(C)c2nc(-c3ccccn3)cc(C(=O)NCCc3ccc(S(N)(=O)=O)cc3)c2c1,16,x,27
CS(=O)(=O)N(CC(=O)Nc1ccc(I)cc1)C1CCCCC1,14,x,53
CC(C)/C(N)=N/C(=S)Nc1ccccc1,-28,x,23
O=C(COc1ccc(F)cc1)Nc1ncccn1,-28,x,-9
CCN(CC)S(=O)(=O)c1ccc(OC)c(NC(=O)c2cc3ccccc3oc2=O)c1,-36,x,-17
C[C@@H]1CN([C@H](C)CO)C(=O)Cc2cc(NC(=O)CCCCCC(=O)Nc3ccccc3N)ccc2O[C@H]1CN(C)CC1CCCCC1,-13,x,120*
O=C1CCC(c2ccccc2)C(=O)C1C(=O)c1ccc(Cl)cc1Cl (stereo not given),34,-2,29
CC(C)NC(=O)Nc1ccc2c(c1)C(=O)N([C@@H](C)CO)C[C@@H](C)[C@H](CN(C)Cc1ccc(C(=O)Nc3ccccc3N)cc1)O2,-10,x,47
CC(C)=CCC/C(C)=C/CCC1(C)Oc2c(c(O)cc3c2CN(C(CCC(=O)O)C(=O)O)C3=O)CC1O (stereo not given),-8,-11,1
O=C(CCCSc1nc(-c2ccco2)cc(C(F)(F)F)n1)NC1CCCC1,-5,19,47
CC(C)OC(=O)CCN1C(=O)/C(=C/c2ccccc2)SC1=S,-5,25,40
COc1ccc(NC(=O)N(C)C[C@H]2Oc3c(NC(=O)Nc4ccc(C(F)(F)F)cc4)cccc3C(=O)N([C@@H](C)CO)C[C@@H]2C)cc1,-13,28,42
SMILES,MITF inhib,Shh pathway inh,NOMO-1 viab
O=S(=O)(Cc1ccc(Cl)cc1)CC(O)COc1ccc(F)cc1 (stereo not given),12,-35,26
COc1ccc(S(=O)(=O)Nc2cccc3c2O[C@@H](CN(C)Cc2ccc(C(=O)Nc4ccccc4N)cc2)[C@H](C)CN([C@@H](C)CO)C3=O)cc1,6,x,55
CC(=O)Nc1ccc(OC(=O)CSc2nc3ccccc3s2)cc1,9,x,31
CCOC(=O)c1sc(SCCS(=O)(=O)c2ccc(Cl)cc2)c2c1CCCC2=O,-8,16,30
Cn1c(SCC(N)=O)nnc1-c1ccc(C(C)(C)C)cc1,-35,x,7
CCn1c(SCC(=O)Nc2cccc(C(F)(F)F)c2)nnc1-c1ccco1,9,x,18
COc1ccc(CC(N)C(=O)N[C@H]2[C@@H](O)[C@H](n3cnc4c(N(C)C)ncnc43)O[C@@H]2CO)cc1 (stereo not given in full),92*,97*,98*
C[C@@H]1CN([C@@H](C)CO)C(=O)c2cccc(NC(=O)Nc3ccc(C(F)(F)F)cc3)c2O[C@H]1CN(C)Cc1ccc2c(c1)OCO2,66,6,85*
CC(C)NC(=O)Nc1cccc2c1O[C@@H](CN(C)Cc1ccc(C(F)(F)F)cc1)[C@@H](C)CN([C@H](C)CO)C2=O,13,-37,9
COc1ccc(C(=O)Nc2ccc(Cl)cc2)cc1S(=O)(=O)Nc1ccc(Cl)cc1,27,-23,70
